Laboratory results taken from PubChem BioAssay (NCI).
About 79,000 compounds went through this panel and 15% of them were active in at least one assay; those are over-represented in the sample as a whole. The source made the active and inactive calls. Cut-off read from the data, not from the text of the source: active = growth inhibition above about 70%; inactive = the rest.

Assays:
[1] = NCI Yeast Anticancer Drug Screen. Data for the rad50 strain (AID 155);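 note: 0% = growth of vehicle-only cultures of the same strain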; settings: S. cerevisiae rad50 strain growth inhibition, hits give high values; at 50.0 µM unless noted
Outline: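 Growth of the mutant yeast was measured after compound exposure and referenced to vehicle-treated cultures.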

[2] = NCI Yeast Anticancer Drug Screen. Data for the mec2-1 strain (AID 157); settings: S. cerevisiae mec2-1 strain, hits give high values; at 50.0 µM unless noted
Outline: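 Using mec2-1 yeast: add compound, measure growth, express inhibition versus vehicle-treated cultures.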

[3] = NCI Yeast Anticancer Drug Screen. Data for the sgs1 mgt1 strain (AID 161);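 note: 0% = growth of cultures given vehicle only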; settings: S. cerevisiae sgs1 mgt1 strain, hits give high values; at 50.0 µM unless noted
Outline: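 Growth of a repair-deficient yeast mutant was monitored after compound treatment and expressed as inhibition relative to vehicle-treated cultures.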

[4] = NCI Yeast Anticancer Drug Screen. Data for the cln2 rad14 strain (AID 165);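 note: 0% = growth equal to vehicle treated cultures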; settings: S. cerevisiae cln2 rad14 strain, hits give high values; at 50.0 µM unless noted
Outline: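 Yeast strain cln2 rad14, bearing defects in cell cycle control and DNA repair, serves as the test system; values reflect growth inhibition compared with vehicle.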

[5] = NCI Yeast Anticancer Drug Screen. Data for the bub3 strain (AID 167); settings: S. cerevisiae bub3 mutant strain, hits give high values; at 50.0 µM unless noted
Outline: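 Whole-cell yeast assay. The mutant strain was incubated with compounds, and growth inhibition was determined by comparison with vehicle-treated cells.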

[6] = NCI Yeast Anticancer Drug Screen. Data for the mlh1 rad18 strain (AID 175); settings: S. cerevisiae mlh1 rad18 strain growth inhibition, hits give high values; at 50.0 µM unless noted
Outline: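 Steps: expose repair-defective yeast to compound; measure growth; express inhibition against vehicle-treated controls.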

Measured: growth inhibition

OC(c1ccccc1)(c1ccccc1)C1/C(=C/c2ccccc2)C1Cc1ccccc1 (stereo unspecified)
inactive: [1] 4.85% | [2] 2.4% | [3] -7.9% | [4] -8.1% | [5] -3.75% | [6] 3%

O=C1c2cc([N+](=O)[O-])ccc2-c2ccc3c4ccc5c6c(ccc(c7ccc1c2c73)c64)C(=O)c1cc([N+](=O)[O-])ccc1-5
inactive: [1] 14% | [2] -10.6% | [3] -3.15% | [4] 21.4% | [5] -35.2% | [6] 26.1%

CC(C)/C(Cl)=N/OC(=O)Nc1ccc(F)c(Cl)c1
inactive: [1] 37.4% | [2] 35.3% | [4] -1.3% | [5] 60.8% | [6] -36.8%
active: [3] 89.3%

COc1ccc(/C(=C(/c2ccc(OC)cc2)C2CC2)C2CC2)cc1
inactive: [1] -5.3% | [2] 7.25% | [3] 11% | [4] -14.8% | [5] 5.45% | [6] 10.6%

CCOC(=O)C(=O)Nc1c(C)cccc1C(C)(C)C
inactive: [1] -22.1% | [2] -30.4% | [3] -4.35% | [4] 3.55% | [5] -16.8% | [6] -7.05%

OC1(C2NCCc3ccccc32)CCN(CCc2ccccc2)CC1 (stereo unspecified)
inactive: [1] 21.8% | [2] 10.7% | [3] 25.5% | [4] 20.2% | [5] 2.95% | [6] 8.9%

COc1cc(/C=C/C(=O)c2c(=O)o[nH][n+]2-c2ccccc2)ccc1[O-]
inactive: [1] -3.75% | [2] -7.1% | [3] 16.1% | [4] 20.9% | [5] -1.85% | [6] -18.1%

Nc1nc(Cl)c(N)c(NCC2(CO)CC(Cc3ccccc3)C2)n1 (stereo unspecified)
inactive: [1] 26.4% | [2] -35.4% | [3] 18.9% | [4] 7.6% | [5] 31% | [6] 15.1%

CC12CCC([C@H](C(O)C3CCCCC3)C1=O)C2(C)C (stereo partly specified)
inactive: [1] -2.7% | [2] -16.6% | [3] -12.8% | [4] 16.6% | [5] -5.7% | [6] -5.1%

O=C(Nc1cc(Cl)c(Cl)cc1Cl)C(=O)C(C(=O)c1ccccc1)C1OC(=O)c2ccccc21 (stereo unspecified)
inactive: [1] -18.6% | [2] -34.8% | [3] -25.1% | [4] -0.5% | [5] -10.2% | [6] -10.3%

COc1ccccc1C1OC(N)=C(O)C1=O (stereo unspecified)
inactive: [1] -14.4% | [2] -5.15% | [3] 7.3% | [4] -15.3% | [5] -2.5% | [6] 13.9%

C/C(CCc1ccccc1)=N\NC(N)=S
inactive: [1] 7.1% | [2] 0.95% | [3] 9.55% | [4] -35.1% | [5] -5.5% | [6] 10.3%

O=C(O)c1ccccc1SCCO
inactive: [1] -1.95% | [2] 18% | [3] 25.3% | [4] 47.8% | [5] -22.4% | [6] -3.8%

Cc1ccc(C2SC(N)=Nc3c2c(C)nn3C(=O)c2ccc(Cl)cc2)cc1 (stereo unspecified)
inactive: [1] -36.1% | [2] -42% | [3] -16.4% | [4] -33.5% | [5] -27.6% | [6] -24.9%

CC(=O)c1cccc(OC(=O)Nc2ccccc2)c1
inactive: [1] 6.45% | [2] -10.2% | [3] 2.5% | [4] 4.3% | [5] -1.45% | [6] 22.4%

O=C1CCCNC(=O)N1
inactive: [1] -11.2% | [2] 20.1% | [3] -19.3% | [4] 4.35% | [5] 1.95% | [6] -5.3%

CC/C(=N/NC(N)=O)c1ccc(C)cc1
inactive: [1] -11.9% | [2] -11.8% | [3] -10.2% | [4] -21.1% | [5] 2.75% | [6] -8.9%

NCc1cc(Br)ccc1O
inactive: [1] 24.4% | [2] 3.3% | [3] 23.5% | [4] -66.2% | [5] -11% | [6] 20.6%

CCCCCCCCCCCCNCCC(=O)O
inactive: [1] 25% | [2] -19% | [3] 42.1% | [4] 14.6% | [5] 50.5% | [6] 36.5%

CCN1CCC(S(=O)(=O)CCS(=O)(=O)C2CCN(CC)C2)C1 (stereo unspecified)
inactive: [1] -6.3% | [2] 0.55% | [3] 11.7% | [4] 3.6% | [5] 17.3% | [6] 2.05%

Cc1ccc2c(c1)P(=O)(O)c1cc(C)ccc1S2
inactive: [1] -12.4% | [2] -16.6% | [3] 14.4% | [4] 22.4% | [5] -4.05% | [6] 19.7%

O=CC(=O)C(O)C(O)C(O)CO (stereo unspecified)
inactive: [1] 9.5% | [2] 22.9% | [3] 26.2% | [4] -0.05% | [5] -4.95% | [6] 19.4%

COc1ccccc1NC(=O)C1=C(C)NC(C)=C(C(=O)Nc2ccccc2OC)C1c1ccc(C)cc1
inactive: [1] 12.7% | [2] -10.3% | [3] 3.75% | [4] 12.1% | [5] 12.3% | [6] -0.85%

COc1ccc(C(=O)C(CN(C)C)CN(C)C)c(OC)c1
inactive: [1] 30.6% | [2] 30.8% | [3] 57% | [4] 32.9% | [5] 30.8% | [6] 64.2%

Cc1cc(CSC(=N)N)c(CSC(=N)N)cc1C
inactive: [1] 9.75% | [2] -3.85% | [3] -2.45% | [4] -4.25% | [5] 4.65% | [6] 2.05%

CN(C)S(=O)(=O)c1ccccc1C(O)(c1ccccc1)c1ccccc1 (tested in a mixture with another compound)
inactive: [1] 35.1% | [2] 8.7% | [3] -7.75% | [4] -4.55% | [5] 15.2% | [6] 32.4%

CCCOC(=O)CCCC(=O)N(C(C)C)C(C)C
inactive: [1] -12.3% | [2] -2.7% | [3] 12.2% | [4] -29.5% | [5] 21.9% | [6] 4.65%

N#Cc1ccccc1NC(=O)C(=O)c1c(O)c2ccccc2oc1=O
inactive: [1] -13.8% | [2] -6.8% | [3] -16.1% | [4] -16.9% | [5] -12.2% | [6] -25%

O=Cc1ccc(N2CCOCC2)cc1
inactive: [1] 9.2% | [2] -2.1% | [3] -11.2% | [4] -29.6% | [5] -18.9% | [6] 1.95%

Cc1cc(C)c(CC(=O)c2ccccc2)c(C)c1
inactive: [1] 0% | [2] -9.5% | [3] -1.9% | [4] -32% | [5] 0.95% | [6] -5%

COc1cc2ccc3c4ccccc4cnc3c2cc1OC
inactive: [1] 8.1% | [2] 5.4% | [3] 0% | [4] 18.2% | [5] 13.7% | [6] 13.2%

NC(=O)C(=CN1C(=O)CC(=O)NC1=S)C(N)=O
inactive: [1] -29.8% | [2] -34% | [3] -11.6% | [4] -13.8% | [5] -26.6% | [6] 13.5%

CC1=C2CN(C(=O)OCC(C)C)CCC2C2=C(C(=O)c3ccccc3C2=O)C1C (stereo unspecified)
inactive: [1] 1.4% | [2] -3.75% | [3] 39.6% | [4] 14.6% | [5] -12.2% | [6] 44.5%

CCCCCCCCCCCC(=O)CCCCCCCCCCCC(=O)OC
inactive: [1] 2.15% | [2] 15.4% | [3] 17.1% | [4] 14.2% | [5] 45% | [6] -2.35%

CC1=CCCC2C(C=O)(C1)CC(C)C2(CO)CC/C(=C/CO)CO (stereo unspecified)
inactive: [1] 3.8% | [2] 4.05% | [3] -5.5% | [4] 32.8% | [5] -3.4% | [6] -5.7%

N#CCCN1CCCC(=O)NC1=O
inactive: [1] 4.4% | [2] -14.4% | [3] -5.35% | [4] -37.7% | [5] -7.4% | [6] -15.4%

CC1(O)CCCC1(C)O (stereo unspecified)
inactive: [1] -29.1% | [2] -21.1% | [3] -19.1% | [4] -38.9% | [5] -21.7% | [6] -23.8%

O=C(O)C(=O)c1c(O)[nH]c2ccccc12
inactive: [1] 1.35% | [2] -10.1% | [3] 11.5% | [4] -14.8% | [5] -8% | [6] 17.6%

CN(C)C=Nc1ccc2c3c(cccc13)-c1ccccc1-2
inactive: [1] -2.9% | [2] -24.1% | [3] 47.5% | [4] -0.35% | [5] 51.1% | [6] 41%

O=Cc1c[nH]c2ccc(F)cc12
inactive: [1] 9.85% | [2] -19.4% | [3] 20.6% | [4] 14.3% | [5] 19.9% | [6] 23.4%

CCOc1cc(OCC)c2c(c1)C(=O)OC2=O
inactive: [1] 4.15% | [2] -3.8% | [3] 10% | [4] 4.05% | [5] -34.4% | [6] -10.2%
